The source made the active and inactive calls. Unless noted, the rule behind the calls is not given here.
Legend:
[1] = tested on: Wnt5a (protein binding on small-molecule microarray); assay: small molecules binding Wnt5a protein – biophysical, small-molecule microarray, 635/667 nm fluorescence, primary screen (AID 1142); conditions: 635 nm fluorescence, higher = more signal;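 note: fluorescence read at 667 nm with signal to noise per printed feature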
[2] = ATP-based viability of Huh7 replicon cells – cell-based, CellTiter-Glo luminescence, basal, 48 h, cytotoxicity control for HCV replication inhibitor project, primary screen (AID 1143); conditions: higher = more signal, called active from +8 up or from −8 down;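 note: Huh7 hepatoma cells carrying a hepatitis C replication reporter with no stimulus; test concentration not given here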
[3] = Pseudomonas biofilm growth suppression – PAO1 strain, BacTiter-Glo luminescence, LB-PBS, primary screen (AID 1144); conditions: P. aeruginosa PAO1 biofilm, 12 h, higher = more signal
[4] = basal CRE-LacZ reporter activity in PC12 – cell-based, unstimulated, primary screen (AID 1145); conditions: no forskolin, luminescence, 4.5 h, higher = more signal, called active from +8 up or from −8 down
[5] = forskolin-driven CRE-LacZ activity in PC12 – cell-based, CRE-LacZ reporter, forskolin-stimulated, primary screen (AID 1146); conditions: luminescence, 4.5 h, higher = more signal, called active from +8 up or from −8 down;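 note: PC12 cells with 6xCRE LacZ reporter stimulated by forskolin 10 µM; beta-galactosidase reporter signal reflecting CREB driven transcription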
[6] = target: Streptavidin (Streptomyces avidinii) (UniProt P22629); assay: compounds binding control protein streptavidin – biophysical, small-molecule microarray, 635/667 nm fluorescence, artefact control for SMM compound annotation, primary screen (AID 1147); conditions: higher = more signal;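 note: signal reflects streptavidin binding to arrayed compounds as a control protein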
Sequence of Streptavidin (Streptomyces avidinii) (P22629 whole entry, looked up): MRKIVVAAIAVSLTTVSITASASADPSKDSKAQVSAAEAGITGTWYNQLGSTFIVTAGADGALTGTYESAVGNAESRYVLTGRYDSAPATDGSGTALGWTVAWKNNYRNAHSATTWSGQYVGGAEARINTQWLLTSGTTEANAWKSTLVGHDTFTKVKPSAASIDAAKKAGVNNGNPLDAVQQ

[7] = probe aInhba binding on compound microarray – biochemical, small-molecule microarray, 635/667 nm fluorescence, primary screen (AID 1148); conditions: higher = more signal;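 note: score merges 667nm spot fluorescence with signal-to-noise for antibody binding to printed compounds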
[8] = target: Torsin-1A (Homo sapiens) (UniProt O14656); assay: TOR1A wild-type binding on microarray – cell lysate, small-molecule microarray, lysate, 635/667 nm, primary screen (AID 1149); conditions: COS7 hTOR1A-WT lysate, 635 nm fluorescence, higher = more signal
Sequence of Torsin-1A (Homo sapiens) (O14656 whole entry, looked up): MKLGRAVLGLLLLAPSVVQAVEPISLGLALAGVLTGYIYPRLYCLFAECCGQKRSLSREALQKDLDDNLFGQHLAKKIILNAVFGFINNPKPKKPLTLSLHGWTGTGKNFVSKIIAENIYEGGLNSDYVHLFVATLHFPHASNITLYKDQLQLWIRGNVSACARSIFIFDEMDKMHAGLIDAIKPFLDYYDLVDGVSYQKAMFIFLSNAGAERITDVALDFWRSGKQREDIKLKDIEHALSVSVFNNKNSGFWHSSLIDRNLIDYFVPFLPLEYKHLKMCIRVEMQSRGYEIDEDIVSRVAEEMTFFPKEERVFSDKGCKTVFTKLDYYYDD

[9] = target: Torsin-1A (Homo sapiens) (UniProt O14656); assay: torsin A mutant lysate binding on microarrays – cell lysate, small-molecule microarray, COS7 lysate, 635/667 nm fluorescence, primary screen (AID 1150); conditions: COS7 hTOR1A mutant lysate, 635 nm fluorescence, higher = more signal;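 note: score pools 667 nm emission and signal to noise measuring lysate protein binding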
[10] = tested on: Sonic hedgehog protein (Shh); assay: Sonic hedgehog microarray binding compounds – biochemical, small-molecule microarray, 635/667 nm fluorescence, primary screen (AID 1151); conditions: 635 nm fluorescence, higher = more signal;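 note: Shh protein binding to compounds spotted on small-molecule microarray slides; score combines spot fluorescence intensity with signal-to-noise across triplicate slides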
[11] = optical density shifts of acrAB sulA E. coli – strain DRC41, OD650, 48 h, E. coli filamentation inducer project, primary screen (AID 1152); conditions: higher = more signal, called active from +8 up or from −8 down;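 note: E. coli MC1000 strain DRC41 lacking acrAB efflux pump and sulA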
[12] = probe aLefty1 binding on compound microarray – biochemical, small-molecule microarray, 635/667 nm fluorescence, primary screen (AID 1153); conditions: higher = more signal;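 note: score merges spot fluorescence with signal-to-noise ratio from the scanned slide images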
[13] = plasmodial surface anion channel blockers, osmotic lysis – cell-based, P. falciparum Indochina, OD700, 1 h, primary screen (AID 1154); conditions: P. falciparum Indochina infected RBC osmotic lysis, higher = more signal, called active from +8 up or from −8 down
[14] = plasmodial surface anion channel blockers, osmotic lysis – cell-based, P. falciparum Indochina, OD700, 2 h, primary screen (AID 1155);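 note: lysis reports solute entry through the parasite surface anion channel PSAC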; conditions: P. falciparum Indochina infected erythrocytes, higher = more signal, called active from +8 up or from −8 down
[15] = changes in parasitized red cell lysis, either direction – P. falciparum Indochina, OD700, 3 h, PSAC antagonist project, primary screen (AID 1156); conditions: P. falciparum-infected erythrocytes, osmotic lysis, higher = more signal, called active from +8 up or from −8 down
[16] = plasmodial surface anion channel blockers, osmotic lysis – cell-based, P. falciparum Indochina, OD700, 18 h, primary screen (AID 1157); conditions: P. falciparum Indochina infected erythrocytes, osmotic lysis OD700, 18 h; higher = more signal, called active from +8 up or from −8 down
[17] = S6 kinase pathway phospho-S6 level changes – cell-based, A549, cytoblot, luminescence, serum-stimulated, primary screen (AID 1158); conditions: 5 h, higher = more signal;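 note: serum-stimulated A549 lung adenocarcinoma cells; signal is phosphorylated S6 detected by cytoblot immunostaining with HRP secondary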
[18] = target: NADPH oxidase 2 (Homo sapiens) (UniProt P04839); assay: compounds shifting NOX2 Amplex Red fluorescence – cell-based, HEK293-NOX2, PMA-stimulated, NOX inhibitor project, primary screen (AID 1159); conditions: 45 min, higher = more signal, called active from +8 up or from −8 down; note: test concentration not given here
Sequence of NADPH oxidase 2 (Homo sapiens) (P04839 whole entry, looked up): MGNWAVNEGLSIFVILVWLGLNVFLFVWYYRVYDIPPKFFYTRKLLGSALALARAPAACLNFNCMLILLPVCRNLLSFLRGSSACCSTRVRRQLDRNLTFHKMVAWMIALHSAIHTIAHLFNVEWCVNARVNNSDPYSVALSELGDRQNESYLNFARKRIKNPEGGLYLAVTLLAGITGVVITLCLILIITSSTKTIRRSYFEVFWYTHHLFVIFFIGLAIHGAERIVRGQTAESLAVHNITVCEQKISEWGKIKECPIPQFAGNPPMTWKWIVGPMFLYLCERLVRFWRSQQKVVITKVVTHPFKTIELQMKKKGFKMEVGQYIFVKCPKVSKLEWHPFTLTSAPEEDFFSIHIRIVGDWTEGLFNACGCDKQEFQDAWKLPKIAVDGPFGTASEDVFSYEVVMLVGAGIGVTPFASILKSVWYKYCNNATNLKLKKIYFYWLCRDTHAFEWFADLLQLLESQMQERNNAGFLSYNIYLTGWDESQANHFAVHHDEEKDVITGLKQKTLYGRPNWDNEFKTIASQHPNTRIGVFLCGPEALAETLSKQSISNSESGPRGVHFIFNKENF

[19] = target: NADPH oxidase 4 (Homo sapiens) (UniProt Q9NPH5); assay: compounds shifting NOX4 Amplex Red fluorescence – cell-based, HEK293-NOX4, tetracycline-induced, NOX inhibitor project, primary screen (AID 1160); conditions: HEK293-NOX4, Amplex Red H2O2 fluorescence, 45 min; higher = more signal, called active from +8 up or from −8 down
Sequence of NADPH oxidase 4 (Homo sapiens) (Q9NPH5 whole entry, looked up): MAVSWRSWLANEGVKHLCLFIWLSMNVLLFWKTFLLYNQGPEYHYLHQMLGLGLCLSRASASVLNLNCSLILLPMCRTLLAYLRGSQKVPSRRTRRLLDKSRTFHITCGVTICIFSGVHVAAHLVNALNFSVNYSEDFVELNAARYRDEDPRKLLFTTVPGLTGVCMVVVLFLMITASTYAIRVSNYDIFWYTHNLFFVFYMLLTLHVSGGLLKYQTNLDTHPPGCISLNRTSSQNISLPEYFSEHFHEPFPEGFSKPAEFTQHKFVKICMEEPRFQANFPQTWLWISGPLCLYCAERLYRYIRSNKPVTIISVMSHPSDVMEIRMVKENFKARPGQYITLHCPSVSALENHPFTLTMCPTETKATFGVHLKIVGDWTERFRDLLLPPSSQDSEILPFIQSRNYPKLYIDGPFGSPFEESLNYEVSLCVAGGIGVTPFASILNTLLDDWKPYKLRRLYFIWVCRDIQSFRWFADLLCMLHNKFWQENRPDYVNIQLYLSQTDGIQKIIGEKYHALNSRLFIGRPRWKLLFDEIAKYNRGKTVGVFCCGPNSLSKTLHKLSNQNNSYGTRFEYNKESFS

[20] = target: NADPH oxidase 5 (Homo sapiens) (UniProt Q96PH1); assay: compounds shifting NOX5 Amplex Red fluorescence – cell-based, HEK293-NOX5, NOX inhibitor project, primary screen (AID 1161); conditions: HEK293-NOX5, ionomycin, 45 min, higher = more signal
Sequence of NADPH oxidase 5 (Homo sapiens) (Q96PH1 whole entry, looked up): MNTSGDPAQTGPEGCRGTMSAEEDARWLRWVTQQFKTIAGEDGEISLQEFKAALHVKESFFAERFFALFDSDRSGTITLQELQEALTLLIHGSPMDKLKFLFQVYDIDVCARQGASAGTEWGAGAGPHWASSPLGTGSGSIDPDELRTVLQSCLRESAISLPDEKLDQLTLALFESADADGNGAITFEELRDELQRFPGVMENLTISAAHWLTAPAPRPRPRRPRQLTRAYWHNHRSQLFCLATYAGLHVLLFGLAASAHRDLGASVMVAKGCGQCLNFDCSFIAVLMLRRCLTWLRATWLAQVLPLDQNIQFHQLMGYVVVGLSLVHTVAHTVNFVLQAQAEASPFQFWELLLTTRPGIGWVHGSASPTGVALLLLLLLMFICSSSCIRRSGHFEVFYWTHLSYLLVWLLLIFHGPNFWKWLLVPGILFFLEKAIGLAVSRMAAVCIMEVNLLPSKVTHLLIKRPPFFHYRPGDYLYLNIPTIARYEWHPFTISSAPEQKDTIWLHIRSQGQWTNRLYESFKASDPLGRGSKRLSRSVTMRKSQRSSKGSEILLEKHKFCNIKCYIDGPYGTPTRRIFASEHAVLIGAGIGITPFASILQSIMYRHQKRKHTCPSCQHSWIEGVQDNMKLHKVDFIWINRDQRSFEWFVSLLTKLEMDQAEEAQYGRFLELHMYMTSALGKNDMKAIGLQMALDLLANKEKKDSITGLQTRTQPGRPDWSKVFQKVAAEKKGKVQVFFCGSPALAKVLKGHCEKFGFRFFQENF

Row | SMILES | composite z-score [1] | z-score [2] | z-score [3] | z-score [4] | z-score [5] | composite z-score [6] | composite z-score [7] | composite z-score [8] | composite z-score [9] | composite z-score [10] | z-score [11] | composite z-score [12] | z-score [13] | z-score [14] | z-score [15] | z-score [16] | z-score [17] | z-score [18] | z-score [19] | z-score [20]
1 | COCCOC(=O)N1C(=O)[C@@]2(c3cc(C#CC4(O)CCCCCC4)ccc31)[C@H](c1ccccc1OCCO)N1[C@H](c3ccccc3)[C@H](c3ccccc3)OC(=O)[C@H]1[C@@H]2C(N)=O | 0.448 | -6.31 (inactive) | 0.754 (inactive) | 0.245 (inactive) | 0.0169 (inactive) | 0.421 | -0.0494 | 0.749 | 0.761 | 1.97 | -0.552 (inactive) | -0.0046 | 4.08 (inactive) | 1.76 (inactive) | -0.971 (inactive) | 0.76 (inactive) | -0.255 | 1.8 (inactive) | -0.551 (inactive) | -0.269
2 | CC(C)(C)OC(=O)CC[C@]1(C(=O)NCCN2CCOCC2)N=C(c2ccc(OCCCO)cc2)O[C@H]1c1ccccc1N=[N+]=[N-] | 0.191 | -0.616 (inactive) | 0.145 (inactive) | 0.872 (inactive) | -0.55 (inactive) | 0.615 | 0.367 | 0.0272 | 1.28 | -0.299 | -0.105 (inactive) | 0.591 | 31.3 (active) | 29.2 (active) | 2.64 (inactive) | 6.62 (inactive) | -0.136 | -2.46 (inactive) | 1.62 (inactive) | -1.99
3 | CCCN1C(=O)[C@]2(Cc3ccccc3)N=C(c3ccc(OCCCO)cc3)O[C@@H]2c2ccccc21 | 1.19 | -5.27 (inactive) | -0.204 (inactive) | 1.04 (inactive) | -1.11 (inactive) | 0.501 | 0.872 | 0.317 | 0.773 | 1.84 | 0.655 (inactive) | 0.268 | 34 (active) | 27.2 (active) | 1.25 (inactive) | 4.25 (inactive) | 1.56 | -2.25 (inactive) | 0.187 (inactive) | -1.27
4 | O=C1c2ccccc2[C@](Cc2ccccc2I)(C(=O)NCCN2CCOCC2)[C@H](c2ccc(CO)cc2)N1Cc1ccccc1 | 0.265 | -1.98 (inactive) | 0.536 (inactive) | 0.649 (inactive) | 0.413 (inactive) | 1.17 | 0.444 | 0.0373 | 0.802 | 1.21 | -0.381 (inactive) | 0.641 | 4.18 (inactive) | 0.815 (inactive) | -0.188 (inactive) | 0.352 (inactive) | -0.0041 | 0.744 (inactive) | 0.91 (inactive) | 0.665
5 | CCC[C@@H]1C[C@@]1(CCC)[C@@H](NP(=O)(c1ccccc1)c1ccccc1)c1ccc(Cl)cc1 | -0.298 | -1.4 (inactive) | 0.22 (inactive) | 0.0007 (inactive) | -0.113 (inactive) | -0.749 | -0.232 | -0.753 | -0.731 | -0.447 | -2.39 (inactive) | 0.0315 | 0.887 (inactive) | 0.0991 (inactive) | 0.278 (inactive) | 0.323 (inactive) | 0.0038 | -0.769 (inactive) | -1.97 (inactive) | 0.429
6 | CCOC(=O)[C@H]1C/C=C/C[C@H](C(=O)OCC)C(=O)O[C@H]2[C@@H](OC)O[C@H](CO)[C@@H](OC(=O)CCc3ccccc3)[C@@H]2OC1=O | -0.581 | -1.31 (inactive) | -1.28 (inactive) | -0.475 (inactive) | -0.0955 (inactive) | -0.345 | 0.788 | -0.407 | -0.532 | -0.0617 | -0.142 (inactive) | 1.63 | 0.955 (inactive) | 0.175 (inactive) | -0.518 (inactive) | 0.386 (inactive) | -0.0947 | 0.281 (inactive) | 0.273 (inactive) | 0.541
7 | C=C(CCCC)C(=O)CC[C@@H](OC(=O)c1ccccc1-c1ccccc1C(=O)O)c1cccc(OCCO)c1 | 0.137 | -0.854 (inactive) | 0.194 (inactive) | 3.31 (inactive) | 8.69 (active) | -0.6 | -0.231 | 0.604 | 0.561 | 1.68 | -0.397 (inactive) | -0.168 | 22.3 (active) | 4.27 (inactive) | 1.11 (inactive) | 0.896 (inactive) | -0.348 | 2.86 (inactive) | -0.351 (inactive) | -1.08
8 | O=C1O[C@@H](c2ccccc2)[C@@H](c2ccccc2)N2[C@@H](c3ccccc3OCCO)[C@]3(C(=O)Nc4ccc(C#CC5=CCCCC5)cc43)[C@@H](C(=O)NC[C@H](O)c3ccccc3)[C@H]12 | 0.361 | -6.39 (inactive) | -0.534 (inactive) | -1.56 (inactive) | -1.15 (inactive) | 0.625 | 0.162 | 0.385 | -0.0373 | 1.99 | 2 (inactive) | 0.277 | 0.996 (inactive) | 0.526 (inactive) | -2.18 (inactive) | 0.0195 (inactive) | 0.581 | 1.74 (inactive) | 1.1 (inactive) | 2.55
9 | O=C(O)[C@H](Cc1ccccc1)n1cc(-c2ccccn2)nn1 | 0.0676 | -0.437 (inactive) | -0.0406 (inactive) | 0.688 (inactive) | -0.377 (inactive) | 0.303 | -0.0645 | 0.307 | 0.407 | 0.506 | -0.267 (inactive) | -0.0969 | -0.258 (inactive) | -0.431 (inactive) | -0.906 (inactive) | -0.0561 (inactive) | -0.428 | -1.61 (inactive) | -0.653 (inactive) | -1.24

Source: PubChem BioAssay
